From PubChem BioAssay AID2156 (Johns Hopkins Ion Channel Center, 2009) come the findings set out here.

SMILES strings stand for the structures. In all, about 310,000 compounds went through this assay and about 3,400 (1.1%) were called active.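 The calls were made as follows: active = fluorescence ratio B-score at most minus 3 library SDs, with starting brightness B-score within 2 library SDs (cut at about -5.5 in these data); inactive = the rest, inconclusive results apart.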 The full list was thinned out, with actives kept by preference. Square brackets hold non-standard residues; d marks the D form. Peptide text beside a SMILES is read from it. * marks the point of attachment. ξ: configuration not given here. Cbz = O=C(OCc1ccccc1)*; ξL = CC(C)CC(N)C(=O)O; Bz = O=C(c1ccccc1)*; ξP = O=C(O)C1CCCN1

The target in this experiment is Potassium voltage-gated channel subfamily KQT member 2 (Rattus norvegicus) (UniProt O88943). Description: rat KCNQ2 potassium channel inhibitors, primary screen, cell-based, CHO-K1, FluxOR thallium flux, B-score (AID 2156). To be noted: 20 min, at 10 µM; active compounds read low.
Sequence of Potassium voltage-gated channel subfamily KQT member 2 (Rattus norvegicus) (O88943 whole entry, looked up): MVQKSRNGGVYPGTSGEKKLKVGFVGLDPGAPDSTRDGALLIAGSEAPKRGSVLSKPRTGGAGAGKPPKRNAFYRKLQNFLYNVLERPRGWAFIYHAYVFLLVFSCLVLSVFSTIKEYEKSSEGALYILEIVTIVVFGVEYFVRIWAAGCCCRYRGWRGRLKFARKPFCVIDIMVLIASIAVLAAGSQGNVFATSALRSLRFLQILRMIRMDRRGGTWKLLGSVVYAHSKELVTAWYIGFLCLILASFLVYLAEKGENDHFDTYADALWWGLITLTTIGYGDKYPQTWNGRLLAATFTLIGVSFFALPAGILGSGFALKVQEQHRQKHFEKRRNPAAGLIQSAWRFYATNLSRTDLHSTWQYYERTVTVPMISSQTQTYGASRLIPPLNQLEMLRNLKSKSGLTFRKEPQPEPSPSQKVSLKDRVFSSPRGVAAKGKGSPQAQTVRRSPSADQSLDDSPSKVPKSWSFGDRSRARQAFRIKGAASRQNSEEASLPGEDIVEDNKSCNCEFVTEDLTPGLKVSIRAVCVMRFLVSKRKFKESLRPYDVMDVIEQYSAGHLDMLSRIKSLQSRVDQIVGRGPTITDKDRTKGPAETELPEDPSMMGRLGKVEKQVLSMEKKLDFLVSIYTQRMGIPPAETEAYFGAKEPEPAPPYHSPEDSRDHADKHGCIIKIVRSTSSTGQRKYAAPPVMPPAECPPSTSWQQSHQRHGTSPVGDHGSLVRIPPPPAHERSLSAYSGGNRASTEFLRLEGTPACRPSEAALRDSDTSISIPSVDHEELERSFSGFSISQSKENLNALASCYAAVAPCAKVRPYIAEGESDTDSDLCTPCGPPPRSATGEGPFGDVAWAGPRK
`O=C(Nc1ccccc1N1CCOCC1)c1csc2c1CCCC2`: the B-score was -4.47 (inactive).

`OCCCNc1nc(-c2ccccc2)c2cc(Cl)ccc2n1`: the B-score result was “inactive”.

Take `Cc1ccc(N2CC(C(=O)N3CCC4(CC3)CC(=O)c3ccccc3O4)CC2=O)cc1C` (stereo not given): the B-score result is “inactive”.

For the compound `COCCCN(C(=O)CSCc1ccc(C)cc1)c1c(N)n(Cc2ccccc2)c(=O)[nH]c1=O`, the B-score entry is “inactive”.

On to `Cc1nc(-c2ccc(F)cc2)c(CC(=O)Nc2cccc(S(=O)(=O)N3CCOCC3)c2)s1`, for which the B-score is -0.75 (inactive).

As to `Cc1ccc(-c2nn(-c3ccc(F)cc3)cc2C(=O)NCC(c2cccs2)N2CCOCC2)cc1` (stereo not given), the B-score was -1.75 (inactive).

Regarding `Cc1ccc(C)c(-n2cc(CN3CCN(C(=O)c4ncn[nH]4)CC3)c(-c3ccccc3)n2)c1`, the B-score was -1.41 (inactive).

`COc1ccc(CCNc2nc(-c3cccc(NC(C)=O)c3)cs2)cc1OC`: the B-score is -0.02 (inactive).

As for `CCOC(=O)c1c(NC(=O)CCC(=O)NCc2ccco2)sc2c1CCCC2`, the B-score entry was “inactive”.

Turning to `CCOc1cc(/C=N/NC(=O)c2cccc(S(=O)(=O)N3CCOCC3)c2)ccc1OCC(=O)N(C)C`, the B-score was -0.36 (inactive).

For the compound `CC(C)CC(NC(=O)C1CCCN1C(=O)[C@@H](C)NC(=O)OCc1ccccc1)C(=O)NCC(N)=O` (stereo not given in full) (Cbz-[dA][ξP][ξL]G-NH2), the B-score entry was “inactive”.

`Cc1ccc(C(C(=O)NC2CCCC2)N(Cc2ccco2)C(=O)CCC(=O)Nc2ccccn2)cc1` (stereo not given): the B-score was -1.92 (inactive).

In the case of `Cc1ccc(-c2nc3ccccc3[nH]2)cc1N`, the B-score is -0.17 (inactive).

On to `COc1ccccc1NC(=O)COC(=O)c1ccccc1SCC(=O)N1CCCC1`, for which the B-score entry was “inactive”.

For the compound `COc1cccc(N2CC(C(=O)NCc3n[nH]c(=O)c4ccccc34)CC2=O)c1` (stereo not given), the B-score entry is “inactive”.

Regarding `CC(=O)n1cc([C@H]2C=C(C(=O)N3CCOCC3)O[C@@H](OCc3ccc(CO)cc3)C2)c2ccccc21`, the B-score was -4.18 (inactive).

As for `Cc1ccc(Cc2nnc(SCC(=O)Nc3ccc(C)cc3C)[nH]c2=O)cc1`, the B-score result was “inactive”.

For `O=C(CN1CCC(O)(c2ccccc2)CC1)Nc1ccc2c(c1)OCCO2`, the B-score entry was “inactive”.

Consider `Cc1ccc2c(c1)N(C(=O)CCC(=O)NCc1cccnc1)CCO2`, for which the B-score is -0.11 (inactive).

On to `c1ccc(-c2nc(NCc3ccco3)c3ccccc3n2)cc1`, for which the B-score was -3.7 (inactive).

`CC(Oc1cccc(Cl)c1)C(=O)Nc1ccc(S(=O)(=O)Nc2ncccn2)cc1` (stereo not given): the B-score entry is “inactive”.

With `COc1ccc2sc(N(CCCN(C)C)C(=O)c3ccc(S(=O)(=O)N(C)C4CCCCC4)cc3)nc2c1`, the B-score result is “inactive”.

Turning to `CC(C)c1ccccc1OCC(O)CN(CC(O)COc1cccc2ccccc12)C(C)C` (stereo not given), the B-score is -6.3 (active).

As for `O=C(NC1CCCC1)C(c1ccco1)N(C(=O)c1csnn1)c1ccccc1` (stereo not given), the B-score entry is “inactive”.

With `CC(=O)N1N=C(c2ccncc2)OC1(Cc1ccccc1)Cc1ccccc1`, the B-score is -7.53 (active).

Regarding `Cc1ccc(Cl)c(OCC(=O)N2CCc3ccccc3C2)c1`, the B-score is -3.66 (inactive).

As to `CCc1noc(C)c1C(=O)N1CCCSC1=Nc1ccccc1OC`, the B-score result was “inactive”.

As for `O=C(NCC1CCCO1)c1cc(-c2ccccc2)nc2ccccc12` (stereo not given), the B-score result is “inactive”.

Regarding `Fc1ccc2[nH]c3c(N4CCSCC4)ncnc3c2c1`, the B-score is -10.1 (active).

On to `COc1ccc(NS(=O)(=O)c2ccc(C)c(C(=O)NNC(=O)c3csc(N4CCOCC4)n3)c2)cc1`, for which the B-score was -0.78 (inactive).

As to `COc1ccc(C(CNC(=O)c2cccc(S(=O)(=O)Nc3ccccc3Cl)c2)N2CCOCC2)cc1` (stereo not given), the B-score result was “inactive”.

In the case of `CCOn1c(SC(C)C)nc2ccccc2c1=O`, the B-score is -2.44 (inactive).

`Cc1ccc2c(c1)N(CC(=O)N(Cc1ccccn1)Cc1ccco1)C(=O)C(C(C)C)O2` (stereo not given): the B-score is -7.54 (active).

As to `CCCc1cc(=O)[nH]c2nnc(SCC(=O)Nc3nnc(SCC)s3)n12`, the B-score entry was “inactive”.

With `O=C1CC2(CCN(C(=O)COc3ccc(F)cc3)CC2)Oc2ccccc21`, the B-score result is “inactive”.

As for `O=C(Nc1ccc(OC(F)(F)F)cc1)c1ccc2c(c1)no[n+]2[O-]`, the B-score result is “inactive”.

For the compound `O=S(=O)(Nc1ccc(-c2ccc(N3CCOCC3)nn2)cc1)c1cc(Cl)ccc1Cl`, the B-score is -0.08 (inactive).

With `CCc1ccc2ncc(C(=O)c3ccccc3)c(N3CCOCC3)c2c1`, the B-score is -9.81 (active).

`COc1ccccc1CNC(=O)CSc1nc(=O)n(Cc2ccncc2)c2c1CCC2`: the B-score was -0.12 (inactive).

As to `Cc1ccccc1NC(=O)C(C)OC(=O)CCC(=O)N(CC(C)C)c1c(N)n(CC(C)C)c(=O)[nH]c1=O` (stereo not given), the B-score result is “inactive”.

For `FC(F)(F)c1cccc(-c2cc3ccccc3nc2N2CCCC2)c1`, the B-score is -6.95 (active).

Turning to `CCn1c(SC(C)C(=O)Nc2ccc(N3CCOCC3)cc2)nnc1-c1ccco1` (stereo not given), the B-score entry is “inactive”.

As for `CC1=C(C(=O)Nc2ccccc2)C(c2cccs2)C(C#N)=C(SCC#N)N1` (stereo not given), the B-score is -6.59 (active).

With `Cc1ccc(SCC(=O)Nc2ccc3c(c2)OCCO3)cc1`, the B-score result is “inactive”.

As to `COc1ccccc1NC(=O)c1cc(Cl)nc2ccccc12`, the B-score is -4.22 (inactive).

For `O=C(NC(Cc1ccccc1)C(=O)N1CCCC1C(=O)O)c1ccccc1` (stereo not drawn) (Bz-Phe-Pro-OH; configuration not given here), the B-score was -0.06 (inactive).

In the case of `Clc1ccccc1CSc1nnc(-c2ccco2)c(-c2ccco2)n1`, the B-score was -9.12 (active).

`CC1=CC(C)(C)Nc2ccc(OC(=O)CN3C(=O)C4CCCCC4C3=O)cc21` (stereo not given): the B-score is -1.65 (inactive).

Regarding `CCOC(=O)C1CCN(C(=O)Nc2cccc(OC)c2)CC1`, the B-score is -0.14 (inactive).

`Cc1ccc(C)c(OCCC(=O)OCC(=O)NC(=O)NCc2ccccc2)c1`: the B-score result is “inactive”.

For the compound `CCCOC1CCCN(C(=O)c2cc(COc3cncc(Cl)c3)on2)C1` (stereo not given), the B-score was -8.22 (active).

Regarding `COc1ccccc1-c1nc(SC)n[nH]1`, the B-score was -0.1 (inactive).

`CCN(CC)S(=O)(=O)c1ccc(N2CCOCC2)c(C(=O)O)c1`: the B-score entry is “inactive”.

Take `CC(=O)CC[C@@H](C)O[C@@H]1OC(C)[C@H](O)CC1O` (stereo not given in full): the B-score was -0.8 (inactive).

Turning to `COc1ccc(C(=O)OCC(=O)Nc2ccc3[nH]c(=O)[nH]c3c2)c(OC)c1OC`, the B-score was -0.64 (inactive).

As for `Cc1ccc(C(C)C)cc1OCCN1CCCC1`, the B-score entry was “inactive”.

With `CN1C(C(=O)NCC2CC2)CC2Cn3c(nc4ccccc43)C21` (stereo not given), the B-score result was “inactive”.

As for `O=[N+]([O-])c1ncc(Br)cc1Nc1ccccc1`, the B-score was -2.54 (inactive).

Take `CN1/C(=C\C(=O)c2oc3ccccc3c2N)C(C)(C)c2ccccc21`: the B-score was -0.16 (inactive).

Take `C=CCOC(=O)C1=C(C)NC(SCC(=O)OCC)=C(C#N)C1c1ccc(C)cc1` (stereo not given): the B-score was -6.37 (active).

Regarding `O=C(COC(=O)c1ncc(Cl)c(Cl)c1Cl)NCc1cccs1`, the B-score is -2.02 (inactive).

Regarding `Cc1cc2oc3ccc(NCCC4CCCN4C)cc3c(=O)c2cc1C` (stereo not given), the B-score was -6.02 (active).

`CCS(=O)(=O)c1cc([N+](=O)[O-])c(Sc2ccccc2N)s1`: the B-score result is “inactive”.

As for `Cc1ccc(SCC(=O)c2cc(C)c(OC(=S)N(C)C)c(C)c2)cc1`, the B-score was -7.36 (active).

With `Cc1cc(Cl)c2oc(C(=O)N(C)C(C)c3ccccn3)c(C)c2c1` (stereo not given), the B-score is -5.81 (active).

As for `Cc1ccc(-c2csc(NC(=O)C3=COCCO3)n2)cc1C`, the B-score was -0.1 (inactive).

For the compound `CC12CCC(=O)N1C(C(=O)Nc1ccc(F)c(F)c1F)CS2` (stereo not given), the B-score result was “inactive”.

Consider `C=CCOc1ccc(/C=C/C(=O)OCC(=O)NC(C)c2ccc(F)cc2)cc1` (stereo not given), for which the B-score result is “inactive”.

With `CCCCN(C(=O)c1ccc(C)o1)c1c(N)n(CCCC)c(=O)[nH]c1=O`, the B-score result was “inactive”.

Consider `COc1ccc(C(=O)N(Cc2ccccc2)c2ccc(C)cc2)cc1S(=O)(=O)N1CCOCC1`, for which the B-score is -0.58 (inactive).

Regarding `O=C(NC1CCCCC1)c1ccc(-c2ccc(Cl)cc2)o1`, the B-score was -3.97 (inactive).

`CC1(c2nnc(Cc3ccccc3)o2)CC(c2ccccc2F)=NO1` (stereo not given): the B-score result was “inactive”.

Consider `COC(=O)CNC(=O)c1cc(-c2ccncc2)nc2ccccc12`, for which the B-score was -0.09 (inactive).

Turning to `CN(C)CCCN1C(=O)CSC1c1ccc([N+](=O)[O-])cc1` (stereo not given), the B-score was -0.19 (inactive).

Turning to `O=C(CN1CCN(c2ccc(O)cc2)CC1)NC1CCCc2ccccc21` (stereo not given), the B-score was -0.25 (inactive).

For `Cc1cc(NC(=O)CSc2nc3cc(Cl)ccc3c(=O)n2Cc2ccco2)no1`, the B-score result was “inactive”.

For `COCCn1c(SC(C)C(=O)NC2CC2)nnc1-c1cccc(C)c1` (stereo not given), the B-score result is “inactive”.

For `CCOC(=O)c1c(NC(=O)C2(C)Cc3ccccc3C(=O)O2)sc2c1CCCC2` (stereo not given), the B-score was -5.8 (active).

Turning to `O=C(NN1CCOCC1)c1cccc(F)c1`, the B-score entry was “inactive”.

In the case of `COc1ccc(C)cc1NC(=O)C(OC(=O)c1cccc(S(=O)(=O)N(C)c2ccccc2)c1)c1ccccc1` (stereo not given), the B-score is -7.07 (active).

For the compound `CC(C)(C)n1nnnc1C(c1cccs1)N(Cc1cccnc1)CC1CCCO1` (stereo not given), the B-score is -0.68 (inactive).

`Cc1onc(-c2ccccc2Cl)c1C(=O)NCCn1ccc2ccccc21`: the B-score was -5.59 (active).

On to `COC(=O)c1ccc(N2CCOCC2)c(NC(=O)c2ccc(Br)o2)c1`, for which the B-score entry was “inactive”.

On to `CCCCCC(=O)N1CCN(S(=O)(=O)c2ccc3c(c2)OCCCO3)CC1`, for which the B-score was -1.36 (inactive).

With `CC(c1ccco1)N(C(=O)Nc1ccccc1)C1CCCCC1` (stereo not given), the B-score is -5.91 (active).

As for `CCOC(=O)C(Cc1ccc(N)cc1)N1C(=O)c2ccccc2C1=O` (stereo not given), the B-score entry is “inactive”.

In the case of `Cc1cc(OCCCCOc2ccc(C#N)cc2)ccc1[N+](=O)[O-]`, the B-score is -6.09 (active).

Take `CC(=O)Nc1ccc(NC(=O)CSC2=NS(=O)(=O)c3ccccc3N2)cc1`: the B-score entry is “inactive”.

Take `O=C1N[C@@H](Cc2ccccc2)C(=O)N2[C@H]1C[C@]1(Br)c3ccccc3N(S(=O)(=O)c3ccccc3)[C@H]21`: the B-score result is “inactive”.

As for `CC1CCN(C(=O)COC(=O)c2cc(S(=O)(=O)N3CCOCC3)ccc2Cl)CC1`, the B-score entry was “inactive”.

As for `O=C(NCCCN1CCCC1=O)c1cccc(S(=O)(=O)NCc2ccccc2)c1`, the B-score was -0.85 (inactive).

`O=C(CNCCC1=CCCCC1)Nc1ccccc1N1CCCCCC1`: the B-score is -8.12 (active).

In the case of `COc1ccccc1C(=O)Nc1ccc(Nc2ccccc2)cc1`, the B-score result is “inactive”.

For the compound `CN(C)CCn1c2c(c(SCC(=O)Nc3ccccc3C(F)(F)F)nc1=O)CCCC2`, the B-score was -0.04 (inactive).

As for `N#Cc1cccc(OC(=O)c2ccc3c(=O)n4c(nc3c2)CCC4)c1`, the B-score is -0.01 (inactive).
